Legend:
Assay in all cases: log2 ratio of Biotin-Ahx-Ub-VS probe labelling (fragment/DMSO); higher = less target engagement (more negative = stronger competition), active = hit call of the paper (q ≤ 0.05, log2 ratio ≤ -1)
Settings in all cases: compound concentration: 200 uM; treatment time: 3 h
USP42 = molecular target: T1, USP42 (UniProt Q9H9J4)
T1 sequence (whole entry): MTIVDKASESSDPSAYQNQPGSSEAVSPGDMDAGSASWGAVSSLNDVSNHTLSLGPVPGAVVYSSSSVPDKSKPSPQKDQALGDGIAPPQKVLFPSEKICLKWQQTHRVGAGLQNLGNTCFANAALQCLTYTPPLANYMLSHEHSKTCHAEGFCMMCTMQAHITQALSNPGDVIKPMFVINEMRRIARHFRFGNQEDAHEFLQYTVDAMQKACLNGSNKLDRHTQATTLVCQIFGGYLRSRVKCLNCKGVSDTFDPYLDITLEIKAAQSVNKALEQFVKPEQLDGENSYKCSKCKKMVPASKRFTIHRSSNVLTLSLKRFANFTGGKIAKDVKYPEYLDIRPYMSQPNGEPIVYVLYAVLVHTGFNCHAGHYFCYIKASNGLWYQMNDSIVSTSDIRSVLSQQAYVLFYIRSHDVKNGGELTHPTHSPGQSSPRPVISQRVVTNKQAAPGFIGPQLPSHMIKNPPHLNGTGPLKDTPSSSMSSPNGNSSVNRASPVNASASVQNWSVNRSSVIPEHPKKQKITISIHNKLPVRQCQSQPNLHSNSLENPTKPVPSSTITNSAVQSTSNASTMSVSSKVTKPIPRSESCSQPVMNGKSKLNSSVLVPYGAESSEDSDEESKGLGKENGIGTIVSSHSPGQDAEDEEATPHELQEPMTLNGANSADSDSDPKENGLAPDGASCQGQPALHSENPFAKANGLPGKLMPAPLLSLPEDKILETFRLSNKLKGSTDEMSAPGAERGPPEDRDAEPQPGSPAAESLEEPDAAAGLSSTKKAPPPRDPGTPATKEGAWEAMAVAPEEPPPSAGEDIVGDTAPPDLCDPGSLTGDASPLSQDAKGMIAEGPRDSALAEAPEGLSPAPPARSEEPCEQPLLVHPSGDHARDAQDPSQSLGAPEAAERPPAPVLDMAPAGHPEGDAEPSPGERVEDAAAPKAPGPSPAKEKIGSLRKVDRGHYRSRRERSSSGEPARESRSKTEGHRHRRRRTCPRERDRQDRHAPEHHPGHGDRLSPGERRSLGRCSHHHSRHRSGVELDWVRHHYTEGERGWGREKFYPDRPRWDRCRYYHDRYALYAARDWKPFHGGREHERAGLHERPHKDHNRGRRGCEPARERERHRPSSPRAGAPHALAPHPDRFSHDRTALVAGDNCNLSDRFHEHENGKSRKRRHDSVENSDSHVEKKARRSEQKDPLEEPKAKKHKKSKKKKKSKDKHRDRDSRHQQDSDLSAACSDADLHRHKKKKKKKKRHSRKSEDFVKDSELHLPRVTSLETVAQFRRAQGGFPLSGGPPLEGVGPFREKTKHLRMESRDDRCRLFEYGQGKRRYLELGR
Procedure, shortened: (§1)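 Average log2 ratios of fragment over vehicle were obtained by unpaired t-test from global-median-normalised Spectronaut label-free quantities. Proteins with ≥2 unique peptides were included. HEK293T lysate (495 µg per sample) was treated in triplicate with fragment at 200 µM or vehicle for 3 h, then with Biotin-Ahx-Ub-VS at 0.5 µM final for 1 h, and labelled DUBs were NeutrAvidin-enriched and run by diaPASEF LC-MS/MS.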

USP46 = USP46 (UniProt P62068)
Sequence of USP46 (P62068 whole entry): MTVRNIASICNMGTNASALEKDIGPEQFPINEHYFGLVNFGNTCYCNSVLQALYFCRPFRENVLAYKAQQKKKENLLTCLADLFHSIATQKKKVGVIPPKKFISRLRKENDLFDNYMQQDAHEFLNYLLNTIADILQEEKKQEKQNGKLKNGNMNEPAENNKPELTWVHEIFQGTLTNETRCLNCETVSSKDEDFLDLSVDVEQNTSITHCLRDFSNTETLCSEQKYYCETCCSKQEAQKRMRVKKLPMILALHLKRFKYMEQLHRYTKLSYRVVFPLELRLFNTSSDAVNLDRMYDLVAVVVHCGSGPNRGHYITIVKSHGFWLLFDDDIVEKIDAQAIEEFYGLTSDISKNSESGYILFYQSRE
Procedure, shortened: as §1

USP47 = molecular target: T2, USP47 (UniProt Q96K76)
T2 sequence (whole entry): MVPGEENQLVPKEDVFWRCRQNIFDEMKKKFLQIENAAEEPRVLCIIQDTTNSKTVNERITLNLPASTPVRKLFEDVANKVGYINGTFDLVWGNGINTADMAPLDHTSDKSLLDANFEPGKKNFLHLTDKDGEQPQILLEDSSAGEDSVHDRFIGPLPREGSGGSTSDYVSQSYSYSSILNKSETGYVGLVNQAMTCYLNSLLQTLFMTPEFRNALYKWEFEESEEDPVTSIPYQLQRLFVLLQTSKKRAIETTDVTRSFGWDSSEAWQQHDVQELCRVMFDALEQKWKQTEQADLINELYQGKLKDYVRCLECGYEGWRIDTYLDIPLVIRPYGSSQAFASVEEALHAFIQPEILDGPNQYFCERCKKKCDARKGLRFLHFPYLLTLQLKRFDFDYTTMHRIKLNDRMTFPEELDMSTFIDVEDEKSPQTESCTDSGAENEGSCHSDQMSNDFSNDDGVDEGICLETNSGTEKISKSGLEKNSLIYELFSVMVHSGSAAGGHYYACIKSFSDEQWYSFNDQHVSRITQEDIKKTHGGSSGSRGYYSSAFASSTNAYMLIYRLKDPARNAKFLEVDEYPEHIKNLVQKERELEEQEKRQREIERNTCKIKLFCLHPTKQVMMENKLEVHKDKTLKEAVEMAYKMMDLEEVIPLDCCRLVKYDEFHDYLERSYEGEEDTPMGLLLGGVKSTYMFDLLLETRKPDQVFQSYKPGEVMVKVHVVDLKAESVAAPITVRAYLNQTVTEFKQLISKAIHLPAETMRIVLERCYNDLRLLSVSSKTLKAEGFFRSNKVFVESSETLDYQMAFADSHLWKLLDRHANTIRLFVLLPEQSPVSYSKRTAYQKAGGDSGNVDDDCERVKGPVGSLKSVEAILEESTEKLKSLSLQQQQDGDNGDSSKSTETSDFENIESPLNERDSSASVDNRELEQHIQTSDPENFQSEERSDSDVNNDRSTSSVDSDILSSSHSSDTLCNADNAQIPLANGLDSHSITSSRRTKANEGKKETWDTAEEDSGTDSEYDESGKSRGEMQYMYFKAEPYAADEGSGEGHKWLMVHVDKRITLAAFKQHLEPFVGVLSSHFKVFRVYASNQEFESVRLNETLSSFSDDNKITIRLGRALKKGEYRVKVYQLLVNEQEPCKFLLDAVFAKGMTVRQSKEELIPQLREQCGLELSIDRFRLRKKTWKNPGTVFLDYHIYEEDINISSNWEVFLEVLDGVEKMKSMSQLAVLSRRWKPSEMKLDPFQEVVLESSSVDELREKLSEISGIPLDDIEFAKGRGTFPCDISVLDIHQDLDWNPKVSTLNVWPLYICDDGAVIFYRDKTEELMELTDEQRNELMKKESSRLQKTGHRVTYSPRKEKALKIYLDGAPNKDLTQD
Procedure, shortened: as §1

USP48 = molecular target: T3, USP48 (UniProt Q86UV5)
T3 sequence (whole entry): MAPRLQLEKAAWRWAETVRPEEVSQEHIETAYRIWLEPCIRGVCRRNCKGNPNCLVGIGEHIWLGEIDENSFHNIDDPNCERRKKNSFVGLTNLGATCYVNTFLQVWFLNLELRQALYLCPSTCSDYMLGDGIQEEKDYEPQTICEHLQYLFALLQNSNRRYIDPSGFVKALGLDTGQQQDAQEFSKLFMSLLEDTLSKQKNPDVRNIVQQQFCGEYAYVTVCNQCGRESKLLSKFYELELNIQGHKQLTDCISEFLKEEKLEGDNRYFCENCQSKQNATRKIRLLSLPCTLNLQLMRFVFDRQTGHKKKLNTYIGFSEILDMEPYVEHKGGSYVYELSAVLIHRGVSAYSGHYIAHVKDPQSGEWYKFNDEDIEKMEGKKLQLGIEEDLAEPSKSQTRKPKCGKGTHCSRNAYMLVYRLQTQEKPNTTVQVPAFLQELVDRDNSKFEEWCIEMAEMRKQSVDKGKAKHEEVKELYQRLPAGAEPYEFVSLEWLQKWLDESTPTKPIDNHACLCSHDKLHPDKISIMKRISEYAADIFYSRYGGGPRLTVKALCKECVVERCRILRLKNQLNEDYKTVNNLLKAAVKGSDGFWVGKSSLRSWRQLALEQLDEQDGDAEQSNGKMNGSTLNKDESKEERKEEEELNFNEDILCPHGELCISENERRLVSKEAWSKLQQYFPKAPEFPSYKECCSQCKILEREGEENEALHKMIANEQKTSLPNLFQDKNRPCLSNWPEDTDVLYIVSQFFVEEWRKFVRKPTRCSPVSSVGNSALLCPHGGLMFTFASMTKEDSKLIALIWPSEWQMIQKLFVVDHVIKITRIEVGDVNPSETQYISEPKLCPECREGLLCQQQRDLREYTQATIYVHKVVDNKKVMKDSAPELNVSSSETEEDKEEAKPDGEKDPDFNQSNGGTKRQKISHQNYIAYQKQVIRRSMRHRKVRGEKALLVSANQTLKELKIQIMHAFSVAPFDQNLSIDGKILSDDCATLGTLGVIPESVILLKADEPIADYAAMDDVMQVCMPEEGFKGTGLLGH
Procedure, shortened: as §1

USP5 = molecular target: T4, USP5 (UniProt P45974)
T4 sequence (whole entry): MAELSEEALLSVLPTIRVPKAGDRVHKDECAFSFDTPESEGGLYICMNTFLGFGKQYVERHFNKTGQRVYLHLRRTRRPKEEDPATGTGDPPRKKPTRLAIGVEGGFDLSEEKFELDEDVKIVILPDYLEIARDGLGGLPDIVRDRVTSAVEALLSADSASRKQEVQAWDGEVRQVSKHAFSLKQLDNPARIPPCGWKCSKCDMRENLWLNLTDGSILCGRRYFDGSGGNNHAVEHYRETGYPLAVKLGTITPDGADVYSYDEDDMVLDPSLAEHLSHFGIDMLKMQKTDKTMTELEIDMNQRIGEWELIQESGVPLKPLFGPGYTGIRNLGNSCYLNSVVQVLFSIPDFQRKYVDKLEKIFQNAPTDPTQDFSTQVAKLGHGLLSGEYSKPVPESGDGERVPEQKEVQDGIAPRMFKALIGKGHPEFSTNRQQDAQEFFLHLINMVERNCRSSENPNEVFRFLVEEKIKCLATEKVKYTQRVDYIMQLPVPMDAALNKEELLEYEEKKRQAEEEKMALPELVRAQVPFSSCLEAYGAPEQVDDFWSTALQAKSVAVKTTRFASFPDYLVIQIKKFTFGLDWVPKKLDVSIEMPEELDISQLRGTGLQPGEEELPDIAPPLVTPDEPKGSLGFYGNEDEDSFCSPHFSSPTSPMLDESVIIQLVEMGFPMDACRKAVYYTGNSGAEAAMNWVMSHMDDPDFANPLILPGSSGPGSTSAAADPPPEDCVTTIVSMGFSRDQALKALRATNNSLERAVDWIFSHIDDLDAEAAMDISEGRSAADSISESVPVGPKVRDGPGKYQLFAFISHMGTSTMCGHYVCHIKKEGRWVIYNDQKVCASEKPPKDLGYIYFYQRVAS
Procedure, shortened: as §1

USP54 = USP54 (UniProt Q70EL1)
Procedure, shortened: as §1

USP7 = USP7 (UniProt Q93009)
Sequence of USP7 (Q93009 whole entry, looked up): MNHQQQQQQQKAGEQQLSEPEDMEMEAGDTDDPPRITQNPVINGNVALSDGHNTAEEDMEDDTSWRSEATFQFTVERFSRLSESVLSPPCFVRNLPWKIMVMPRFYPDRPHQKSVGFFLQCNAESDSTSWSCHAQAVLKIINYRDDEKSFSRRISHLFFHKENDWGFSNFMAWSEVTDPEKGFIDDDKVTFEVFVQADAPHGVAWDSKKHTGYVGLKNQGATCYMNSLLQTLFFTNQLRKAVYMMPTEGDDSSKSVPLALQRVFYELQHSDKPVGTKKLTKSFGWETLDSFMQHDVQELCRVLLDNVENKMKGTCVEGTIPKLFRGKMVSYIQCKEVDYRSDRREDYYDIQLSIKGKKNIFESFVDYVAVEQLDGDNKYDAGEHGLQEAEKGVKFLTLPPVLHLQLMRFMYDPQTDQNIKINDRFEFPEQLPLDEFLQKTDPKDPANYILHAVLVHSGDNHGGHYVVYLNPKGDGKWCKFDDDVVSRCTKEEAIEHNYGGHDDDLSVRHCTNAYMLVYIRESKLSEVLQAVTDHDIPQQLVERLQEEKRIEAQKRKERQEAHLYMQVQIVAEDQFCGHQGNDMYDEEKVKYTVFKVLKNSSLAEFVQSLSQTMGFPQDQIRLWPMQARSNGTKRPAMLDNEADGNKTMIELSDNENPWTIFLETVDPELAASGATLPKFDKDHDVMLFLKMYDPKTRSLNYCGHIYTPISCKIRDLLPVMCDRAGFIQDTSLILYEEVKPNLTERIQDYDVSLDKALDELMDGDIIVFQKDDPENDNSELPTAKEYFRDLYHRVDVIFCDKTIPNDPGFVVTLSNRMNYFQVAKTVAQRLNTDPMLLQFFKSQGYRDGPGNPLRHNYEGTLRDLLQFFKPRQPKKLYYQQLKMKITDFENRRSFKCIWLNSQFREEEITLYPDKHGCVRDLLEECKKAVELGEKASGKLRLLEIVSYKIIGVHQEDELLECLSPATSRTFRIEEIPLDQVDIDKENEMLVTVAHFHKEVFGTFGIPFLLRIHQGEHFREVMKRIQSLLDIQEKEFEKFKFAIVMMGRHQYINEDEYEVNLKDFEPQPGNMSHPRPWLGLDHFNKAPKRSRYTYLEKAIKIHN
Procedure, shortened: as §1

USP8 = molecular target: T5, USP8 (UniProt P40818)
T5 sequence (whole entry): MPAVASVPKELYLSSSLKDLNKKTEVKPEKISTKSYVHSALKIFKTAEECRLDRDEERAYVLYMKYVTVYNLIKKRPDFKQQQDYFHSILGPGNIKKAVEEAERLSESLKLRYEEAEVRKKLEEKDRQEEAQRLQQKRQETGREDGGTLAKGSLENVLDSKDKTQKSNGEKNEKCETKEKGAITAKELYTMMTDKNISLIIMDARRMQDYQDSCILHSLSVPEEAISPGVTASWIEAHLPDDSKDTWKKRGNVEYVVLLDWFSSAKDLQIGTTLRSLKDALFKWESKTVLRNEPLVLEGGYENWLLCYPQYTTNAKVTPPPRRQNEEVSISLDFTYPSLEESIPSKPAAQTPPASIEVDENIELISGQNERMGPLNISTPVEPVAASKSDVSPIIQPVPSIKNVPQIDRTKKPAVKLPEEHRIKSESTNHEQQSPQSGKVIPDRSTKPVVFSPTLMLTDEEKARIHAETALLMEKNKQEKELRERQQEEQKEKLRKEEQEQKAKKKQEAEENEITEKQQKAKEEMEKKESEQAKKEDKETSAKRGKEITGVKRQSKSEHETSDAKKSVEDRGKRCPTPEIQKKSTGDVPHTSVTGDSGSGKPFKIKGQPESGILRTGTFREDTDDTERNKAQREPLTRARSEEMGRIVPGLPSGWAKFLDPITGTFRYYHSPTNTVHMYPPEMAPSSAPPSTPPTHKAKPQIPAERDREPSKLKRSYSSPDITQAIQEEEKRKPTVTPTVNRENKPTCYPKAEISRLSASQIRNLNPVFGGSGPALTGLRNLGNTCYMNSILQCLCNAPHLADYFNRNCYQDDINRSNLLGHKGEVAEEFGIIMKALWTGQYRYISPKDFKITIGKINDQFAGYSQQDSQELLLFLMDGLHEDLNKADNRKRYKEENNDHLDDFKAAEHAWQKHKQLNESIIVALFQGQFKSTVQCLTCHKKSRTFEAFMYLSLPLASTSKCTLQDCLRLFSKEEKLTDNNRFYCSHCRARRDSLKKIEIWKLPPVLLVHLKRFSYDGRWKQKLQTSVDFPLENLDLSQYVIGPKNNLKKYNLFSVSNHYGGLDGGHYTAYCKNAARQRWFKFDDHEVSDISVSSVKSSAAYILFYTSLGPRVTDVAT
Procedure, shortened: as §1

USP9X = USP9X (UniProt Q93008)
Sequence of USP9X (Q93008 whole entry): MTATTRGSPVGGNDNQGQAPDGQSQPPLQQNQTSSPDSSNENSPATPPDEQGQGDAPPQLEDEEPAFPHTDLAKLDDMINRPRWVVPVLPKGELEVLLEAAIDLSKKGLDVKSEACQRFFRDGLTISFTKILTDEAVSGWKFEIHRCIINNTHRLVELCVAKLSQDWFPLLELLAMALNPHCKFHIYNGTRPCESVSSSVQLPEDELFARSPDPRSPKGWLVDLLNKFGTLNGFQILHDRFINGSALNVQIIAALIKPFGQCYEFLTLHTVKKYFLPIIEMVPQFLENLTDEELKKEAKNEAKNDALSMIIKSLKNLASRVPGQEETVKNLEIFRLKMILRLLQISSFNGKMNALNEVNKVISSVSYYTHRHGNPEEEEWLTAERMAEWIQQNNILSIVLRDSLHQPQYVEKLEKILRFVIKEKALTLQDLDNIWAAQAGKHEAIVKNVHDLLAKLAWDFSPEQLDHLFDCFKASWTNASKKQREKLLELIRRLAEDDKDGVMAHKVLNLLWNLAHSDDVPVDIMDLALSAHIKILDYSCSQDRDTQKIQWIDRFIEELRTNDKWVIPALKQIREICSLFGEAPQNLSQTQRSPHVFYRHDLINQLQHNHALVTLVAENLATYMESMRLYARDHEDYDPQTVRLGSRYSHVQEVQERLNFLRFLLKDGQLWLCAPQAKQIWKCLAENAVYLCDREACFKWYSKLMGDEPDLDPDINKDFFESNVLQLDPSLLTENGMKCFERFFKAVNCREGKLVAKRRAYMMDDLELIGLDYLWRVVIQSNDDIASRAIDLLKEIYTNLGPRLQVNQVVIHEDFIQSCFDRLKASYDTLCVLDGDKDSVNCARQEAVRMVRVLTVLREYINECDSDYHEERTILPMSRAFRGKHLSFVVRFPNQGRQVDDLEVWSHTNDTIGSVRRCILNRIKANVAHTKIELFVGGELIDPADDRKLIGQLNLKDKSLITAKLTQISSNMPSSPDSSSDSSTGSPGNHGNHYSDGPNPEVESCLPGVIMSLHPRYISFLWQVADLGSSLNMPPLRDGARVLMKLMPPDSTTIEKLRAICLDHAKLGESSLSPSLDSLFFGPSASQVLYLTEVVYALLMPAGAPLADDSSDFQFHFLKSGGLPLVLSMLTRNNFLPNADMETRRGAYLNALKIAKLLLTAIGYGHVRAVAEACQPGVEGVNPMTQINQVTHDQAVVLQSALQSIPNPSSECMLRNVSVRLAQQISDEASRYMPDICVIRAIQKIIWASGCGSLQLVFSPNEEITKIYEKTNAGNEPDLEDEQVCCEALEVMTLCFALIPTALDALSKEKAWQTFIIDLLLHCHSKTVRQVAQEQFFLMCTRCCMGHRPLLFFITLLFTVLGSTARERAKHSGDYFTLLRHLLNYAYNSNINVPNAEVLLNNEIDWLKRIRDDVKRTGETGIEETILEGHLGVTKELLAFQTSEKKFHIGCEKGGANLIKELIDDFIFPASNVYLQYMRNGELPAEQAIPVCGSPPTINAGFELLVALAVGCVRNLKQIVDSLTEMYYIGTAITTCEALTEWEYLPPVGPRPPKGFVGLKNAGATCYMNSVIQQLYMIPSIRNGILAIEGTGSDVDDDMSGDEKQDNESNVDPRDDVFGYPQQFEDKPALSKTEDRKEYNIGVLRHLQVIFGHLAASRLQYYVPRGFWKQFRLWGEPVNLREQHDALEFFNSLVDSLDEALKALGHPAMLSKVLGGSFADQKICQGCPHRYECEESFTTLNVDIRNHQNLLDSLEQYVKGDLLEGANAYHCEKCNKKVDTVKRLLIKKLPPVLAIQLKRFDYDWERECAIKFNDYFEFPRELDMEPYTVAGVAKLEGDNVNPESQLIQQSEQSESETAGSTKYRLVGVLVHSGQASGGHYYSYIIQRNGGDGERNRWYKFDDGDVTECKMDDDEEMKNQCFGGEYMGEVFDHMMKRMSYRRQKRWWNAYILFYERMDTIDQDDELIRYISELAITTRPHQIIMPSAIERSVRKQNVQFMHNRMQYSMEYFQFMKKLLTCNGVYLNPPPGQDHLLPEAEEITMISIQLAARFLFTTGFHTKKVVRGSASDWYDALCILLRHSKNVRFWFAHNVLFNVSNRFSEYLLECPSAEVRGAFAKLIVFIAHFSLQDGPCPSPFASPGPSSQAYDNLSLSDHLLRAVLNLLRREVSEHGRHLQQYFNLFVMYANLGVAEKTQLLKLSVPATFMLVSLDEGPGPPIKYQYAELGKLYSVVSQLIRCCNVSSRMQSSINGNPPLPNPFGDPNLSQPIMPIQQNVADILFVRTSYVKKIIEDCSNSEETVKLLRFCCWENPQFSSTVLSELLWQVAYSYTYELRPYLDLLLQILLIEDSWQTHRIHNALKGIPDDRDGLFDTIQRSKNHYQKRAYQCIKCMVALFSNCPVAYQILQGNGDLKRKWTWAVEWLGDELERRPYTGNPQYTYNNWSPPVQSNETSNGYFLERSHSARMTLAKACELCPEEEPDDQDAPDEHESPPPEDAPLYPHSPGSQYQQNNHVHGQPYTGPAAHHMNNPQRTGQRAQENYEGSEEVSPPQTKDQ
Procedure, shortened: as §1

UniProt O00487 = molecular target: UniProt O00487
Sequence of UniProt O00487 (O00487 whole entry): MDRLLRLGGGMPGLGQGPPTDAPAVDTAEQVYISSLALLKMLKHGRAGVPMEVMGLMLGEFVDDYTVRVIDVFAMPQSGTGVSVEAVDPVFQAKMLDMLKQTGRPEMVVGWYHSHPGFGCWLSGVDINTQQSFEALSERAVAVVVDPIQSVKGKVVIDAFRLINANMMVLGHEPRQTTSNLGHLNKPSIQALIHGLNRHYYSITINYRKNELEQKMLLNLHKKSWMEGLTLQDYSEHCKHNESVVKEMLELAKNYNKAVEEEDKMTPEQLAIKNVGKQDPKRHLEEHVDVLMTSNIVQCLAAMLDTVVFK
Procedure, shortened: as §1

Measured: log2 ratio of Biotin-Ahx-Ub-VS probe labelling

CC(NC(=O)CCl)c1cc2n(n1)CCCC2.Cl (stereo not given)
inactive: USP42 0.487 | USP46 -0.0285 | USP47 0.43 | USP48 -0.017 | USP5 -0.437 | USP54 0.53 | USP7 -0.279 | USP8 0.0604 | USP9X -0.0806 | UniProt O00487 -0.00796

Source: the supplement of paper PMC11732987, “Enantioselective OTUD7B fragment discovery through chemoproteomics screening and high-throughput optimisation” (Communications Chemistry, 2025)
